Screening data: PubChem BioAssay, several laboratories
Only some compounds are listed: those with a hit (about 2.3% of all), similar ones and a draw of the others.
BCLXL inh: blocks human Bcl-xL binding to Bim BH3 peptide; Q07817; GST-Bcl-xL / FITC-Bim BH3 peptide fluorescence polarization; inhibition, % at 10.9 µM; 320,000 compounds, 0.7% hits;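 active means inhibition above the mean of all tested compounds plus 3 SD, cutoff set per campaign, cut at about 30% in these data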;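 further: 0% = DMSO wells and 100% = unlabeled Bim-BH3 peptide competitor; inhibitors lower millipolarization by displacing the labeled peptide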
MCL1-BIM inh: inhibitors of human MCL1 binding to BIM-BH3 peptide; 320,000 compounds, 0.68% hits; GST-MCL1 / FITC-Bim-BH3 fluorescence polarization; inhibition, % at 10.9 µM;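 active means inhibition above the mean inhibition of all tested compounds plus 3 SD, set per campaign, cut at about 40% in these data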;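 further: 0% = DMSO wells and 100% = unlabeled Bim-BH3 peptide control; higher means more loss of mP so more displacement of Bim peptide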
Target sequence (Q07820 whole entry, looked up): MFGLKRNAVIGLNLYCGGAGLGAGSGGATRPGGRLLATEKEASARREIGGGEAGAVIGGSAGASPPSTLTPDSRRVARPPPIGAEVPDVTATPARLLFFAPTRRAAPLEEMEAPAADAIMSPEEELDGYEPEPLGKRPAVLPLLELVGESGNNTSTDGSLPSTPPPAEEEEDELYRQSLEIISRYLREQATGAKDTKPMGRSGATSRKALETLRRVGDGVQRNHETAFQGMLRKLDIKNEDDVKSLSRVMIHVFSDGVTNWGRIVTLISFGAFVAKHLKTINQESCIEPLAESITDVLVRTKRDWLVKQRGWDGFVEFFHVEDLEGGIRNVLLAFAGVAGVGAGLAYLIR
Bim-Mcl-1: inhibitors of Bim-Mcl-1 interaction, human | Q07820 | Bead-based flow cytometry, Bim peptide-Mcl-1 binding | inhibition, % at 10 µM | 190,000 compounds, 0.1% hits; in the data active means inhibition above about 40%;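 further: 0% = no compound tracer wells and 100% = peptide blocker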
Mcl1-Bid inh: disrupts binding of human Mcl-1 to Bid peptide | Q07820 | TR-FRET Mcl-1/Bid-Dy647 peptide binding, 1536-well | inhibition, % at 21.7 µM | 220,000 compounds, 0.97% hits | AID 1021;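 active means compounds that cut the binding signal by more than half at the single screening dose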;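 further: His-tagged Mcl-1 with europium anti-His antibody binding Bid BH3 peptide; 0% = Mcl-1 plus peptide wells and 100% = peptide-only wells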
Mcl1-Noxa inh: disrupts binding of human Mcl-1 to Noxa peptide; 220,000 compounds, 1.5% hits; inhibition, % at 21.7 µM; TR-FRET Mcl-1/Noxa peptide binding, 2 h;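 active means compounds that cut the protein-peptide binding signal by more than 50% relative to plate controls in a single-dose test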;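 further: His-tagged Mcl-1 with rhodamine Noxa BH3 peptide and terbium anti-His antibody; 0% = Mcl-1 plus Noxa peptide wells and 100% = peptide-only wells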
GLD-1 TGE inh: GLD-1-TGE RNA interaction inhibition (C. elegans). purified GLD-1 + fluorescein TGE RNA, fluorescence polarization. 320,000 compounds, 0.44% hits. Q17339. inhibition, % at 5.96 µM. AID 2280;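 active means percent inhibition above a per-plate cutoff, the plate mean of test compounds plus 3 SD, cut at about 30% in these data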;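 further: 0% = DMSO wells with GLD-1 and probe and 100% = wells lacking GLD-1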
Numbers without * were called inactive; / = no result shown.

SMILES	BCLXL inh	MCL1-BIM inh	Bim-Mcl-1	Mcl1-Bid inh	Mcl1-Noxa inh	GLD-1 TGE inh
O=C(CCCOc1ccccc1)N1CCN(c2ccccc2)CC1	1	-4	2	59*	-13	2
O=C(N/N=C/c1cccc(O)c1)c1ccc(NC(=O)c2cccc([N+](=O)[O-])c2)cc1	-7	-7	0	-3	60*	1
Cc1nnc(SCc2cc(=O)oc3ccc4ccccc4c23)n1Cc1ccccc1	15	9	-2	71*	17	9
Cn1c(N)c(C#N)c2c(c1=S)CSC(C)(C)C2	16	13	3	-59	20	8
N#CC1=C(N)Oc2cc(N)ccc2C1c1ccc(F)cc1 (stereo unspecified)	6	5	-4	-17	0	2
O=C1CC(c2ccccc2)c2ccccc21 (stereo unspecified)	2	-1	-2	0	12	5
O=C(NCCN1CCOCC1)C(=O)NCC1OCCN1S(=O)(=O)c1ccccc1 (stereo unspecified)	3	4	/	/	/	3
COc1ccc(N2CCN(C(=O)NC3CCCCC3)CC2)cc1	5	-1	0	-33	16	-2
C/C(=N/NC(=O)c1ccc(Cl)s1)c1ccc(NC(=O)COc2ccc(Cl)cc2)cc1	3	4	-4	55*	-69	2
COc1ccccc1C(C)NS(=O)(=O)c1cccs1 (stereo unspecified)	0	-3	/	/	/	-3
CCOC(=O)C1=C(O)/C(=C/N(C)C)N=C1C	36*	32	1	-19	7	23
COc1ccc2nc(SCC(C)=O)c(C#N)cc2c1	32*	18	8	-53	-21	-8
O=C(O)CCc1ccc(-c2ccc(Cl)cc2)o1	7	6	-2	95*	18	8
Cc1cccc(OCC(=O)Nc2ccccc2C(=O)N2CCOCC2)c1	2	4	-3	-30	59*	0
O=C(COC(=O)c1ccc([N+](=O)[O-])s1)Nc1ccc(Cl)cn1	17	16	-5	12	16	1
N=C(N)c1ccc(Cl)cc1	3	5	0	-17	16	3
CC(=O)c1sc(NC(=O)c2ccc(F)c(S(=O)(=O)N3CCOCC3)c2)nc1C	3	0	/	/	/	7
N#CC1=C(N)N(c2ccccc2)C(c2ccccc2)C1(C#N)C#N (stereo unspecified)	2	4	2	/	/	4
O=C(C[n+]1ccc(-c2nnc3n2CCCCC3)cc1)c1ccc(Cl)cc1	8	4	/	-3	-14	5
Nc1ccc(N2CCN(C(=O)c3cccs3)CC2)cc1	11	15	15	-91	61*	4
O=C(O)C1CC=CCC1C(=O)NC1CCCCC1 (stereo unspecified)	2	3	1	-5	1	3
COc1cccc(-c2csc(N3CCN(C(=S)Nc4cccc(Cl)c4)CC3)n2)c1	1	12	0	89*	-5	1
O=C(CSc1n[nH]c(-c2ccc(Br)cc2)n1)N1CCOCC1	/	/	/	/	/	-3
COc1ccc(-n2c(N)c(C(=O)NCc3ccco3)c3nc4ccccc4nc32)cc1	2	-6	3	-11	58*	4
CCN(CC)Cc1cc2[nH]c3c4ccc(Cl)cc4ncc3c2cc1OC	/	/	/	7	63*	/
CN(CC(=O)Nc1ccc(Cl)cc1)C(=O)Cc1c(F)cccc1Cl	-6	-24	/	/	/	2
CCCCOC(=O)Nc1ccc(N(C)C)cc1	0	7	1	-48	75*	4
Cc1cc(Nc2ccc(O)cc2)ccc1N	36*	41*	/	/	/	5
CC(O)CN(CCC(N)=O)CCC(N)=O (stereo unspecified)	1	0	-1	52*	15	-1
Oc1ccc(N2CCN(c3nc(-c4cccs4)nc4ccccc34)CC2)cc1	32*	44*	/	-42	94*	8
